# Experimental data taken from PubChem BioAssay (EPA / NIEHS).
# Where “and” joins values, the source holds several entries; their conditions need not be identical. Equal entries are not always repeated. Inconclusive results are not listed. Calls of active or inactive are those of the source. The calls were made as follows: active = hit-call score of the fitted dose curve at least 0.9, where 1 is the maximum; inconclusive = response in the unintended direction; inactive = score below 0.9.
# Key:
# [1] = biological target: rat Peripheral-type Benzodiazepine Receptor (PBR), Tspo (gene 24230) (UniProt P16257); experiment: NVS_MP_rPBR: NovaScreen (NVS) Membrane Protein Assay for rat Peripheral-type Benzodiazepine Receptor (PBR) (AID 2283335)
# Outline: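 Radioligand displacement, rat kidney membrane prep, 1 h exposure, filter-based scintillation read; DMSO baseline, loss-of-signal scored. Primary screen at 25 uM in duplicate, actives followed up in concentration series.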
# [2] = biological target: human Peripheral-type Benzodiazepine Receptor (PBR), TSPO (gene 706) (UniProt P30536); experiment: NVS_MP_hPBR: NovaScreen (NVS) Membrane Protein Assay for human Peripheral-type Benzodiazepine Receptor (PBR) (AID 2283331);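 also: hits reduce radioligand binding relative to DMSO baseline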
# Outline: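 Radioligand displacement on human colonic cell membranes, 1 h incubation; bound radioactivity by filtration and scintillation counting. Primary screen in duplicate at 25 uM single concentration, actives followed up in concentration series; loss of binding versus DMSO.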
# [3] = biological target: human Androgen Receptor (AR), AR (gene 367) (UniProt P10275); experiment: NVS_NR_hAR: NovaScreen (NVS) Nuclear Receptor Binding Assay for human Androgen Receptor (AR) (AID 2283332)
# Outline: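 LnCAP cell-free extract; radioligand displacement read by scintillation counting after 20 h. Primary screen single concentration 25 uM in duplicate, actives then run as concentration series; loss-of-signal fitted relative to DMSO baseline.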
# [4] = NVS_IC_rCaBTZCHL: NovaScreen (NVS) Ion Channel Assay for Calcium Channel, Type L, Benzothiazepine Site (CaBTZCHL) (AID 2283337)
# Outline: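 Radioligand binding to the benzothiazepine site of L-type Ca channels in rat cortical membranes (cell-free), 1.5 h after dosing; filter-based scintillation counting. Loss of signal relative to DMSO baseline; primary single-concentration screen at 25 uM, actives then run in concentration series.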
# Sequence of human Androgen Receptor (AR), AR (gene 367) (P10275 whole entry, looked up): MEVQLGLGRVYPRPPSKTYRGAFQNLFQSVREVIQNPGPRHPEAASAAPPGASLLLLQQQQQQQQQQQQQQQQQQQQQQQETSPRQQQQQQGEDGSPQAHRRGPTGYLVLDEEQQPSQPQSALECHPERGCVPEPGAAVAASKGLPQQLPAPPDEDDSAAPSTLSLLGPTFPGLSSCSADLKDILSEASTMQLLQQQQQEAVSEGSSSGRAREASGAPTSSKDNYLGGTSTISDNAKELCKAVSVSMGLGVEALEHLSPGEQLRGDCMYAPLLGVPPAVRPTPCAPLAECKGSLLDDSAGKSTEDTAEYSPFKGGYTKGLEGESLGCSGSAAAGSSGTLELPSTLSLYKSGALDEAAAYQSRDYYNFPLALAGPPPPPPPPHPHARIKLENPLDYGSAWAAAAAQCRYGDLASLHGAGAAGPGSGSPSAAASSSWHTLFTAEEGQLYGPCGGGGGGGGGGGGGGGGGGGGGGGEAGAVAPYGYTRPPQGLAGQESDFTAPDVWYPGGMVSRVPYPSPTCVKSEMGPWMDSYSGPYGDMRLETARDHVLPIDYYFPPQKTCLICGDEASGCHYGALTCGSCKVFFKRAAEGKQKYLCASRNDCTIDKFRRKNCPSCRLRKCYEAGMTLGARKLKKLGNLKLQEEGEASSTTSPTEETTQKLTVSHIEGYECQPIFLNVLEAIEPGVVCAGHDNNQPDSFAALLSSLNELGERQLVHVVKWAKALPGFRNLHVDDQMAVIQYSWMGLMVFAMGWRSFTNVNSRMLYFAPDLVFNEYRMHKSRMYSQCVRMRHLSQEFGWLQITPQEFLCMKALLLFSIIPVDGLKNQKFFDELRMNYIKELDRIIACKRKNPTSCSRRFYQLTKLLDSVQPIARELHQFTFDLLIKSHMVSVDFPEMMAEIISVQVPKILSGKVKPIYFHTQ
# Sequence of rat Peripheral-type Benzodiazepine Receptor (PBR), Tspo (gene 24230) (P16257 whole entry, looked up): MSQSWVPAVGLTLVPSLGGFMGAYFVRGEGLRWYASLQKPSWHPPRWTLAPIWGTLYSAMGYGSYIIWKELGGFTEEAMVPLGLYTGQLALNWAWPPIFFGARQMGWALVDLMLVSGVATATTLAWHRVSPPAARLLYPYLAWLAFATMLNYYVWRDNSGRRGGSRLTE
# Sequence of human Peripheral-type Benzodiazepine Receptor (PBR), TSPO (gene 706) (P30536 whole entry, looked up): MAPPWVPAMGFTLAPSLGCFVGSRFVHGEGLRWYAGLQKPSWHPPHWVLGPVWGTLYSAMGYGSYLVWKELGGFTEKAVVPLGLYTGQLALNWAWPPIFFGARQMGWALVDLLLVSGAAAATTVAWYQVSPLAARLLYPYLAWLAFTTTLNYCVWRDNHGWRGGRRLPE
smiles,measurement,setting,value
O=[N+]([O-])c1ccc2c3c(cccc13)CC2,AC50,[1],13.3 µM (active)
COP(=S)(OC)Oc1ccc(Sc2ccc(OP(=S)(OC)OC)cc2)cc1,AC50,[2],1.16 µM (active) and 16.9 µM (active)
same,AC50,[3],17.9 µM (active)
same,AC50,[1],0.307 µM (active)
same,AC50,[4],25 µM (active)
CC(C)(c1ccc(OCC2CO2)cc1)c1ccc(OCC2CO2)cc1 (stereo not drawn),AC50,[2],7.73 µM (active)
same,AC50,[1],4.31 µM (active)
COc1cc(-c2ccc(N)c(OC)c2)ccc1N,AC50,[2],19.4 µM (active)
same,AC50,[1],2.75 µM (active) and 2.71 µM (active)
COP(=S)(OC)Oc1c(Cl)cc(C)cc1Cl,AC50,[2],9.23 µM (active)
same,outcome,[1],inactive
Clc1ccc(C2(Cn3cncn3)CC(Br)CO2)c(Cl)c1 (stereo not drawn),AC50,[1],14.5 µM (active)
COP(=O)(OC)O/C(=C\Cl)c1cc(Cl)c(Cl)cc1Cl,AC50,[2],0.401 µM (active)
same,AC50,[1],0.38 µM (active)
O=Cc1cccc(Oc2ccccc2)c1,outcome,[1],inactive
same,outcome,[4],inactive
CCC[CH2][Sn]([CH2]CCC)([CH2]CCC)[O]C(=O)c1ccccc1,AC50,[2],5.59 µM (active)
N#CCCO,outcome,[3],inactive
CCN(CC)C(=O)Cl,outcome,[3],inactive
CC12CC1(C)C(=O)N(c1cc(Cl)cc(Cl)c1)C2=O (stereo not drawn),AC50,[3],17.1 nM (active) and 355 nM (active)
same,AC50,[1],6.63 µM (active) and 1.03 µM (active) and 850 nM (active)
c1cc[c]([Hg][c]2ccccc2)cc1,AC50,[2],0.372 µM (active)
COP(=S)(OC)Oc1ccc(S(=O)(=O)N(C)C)cc1,AC50,[2],5.32 µM (active)
same,AC50,[1],1.45 µM (active)
Clc1ccc(COC(Cn2ccnc2)c2ccc(Cl)cc2Cl)cc1 (stereo not drawn),AC50,[2],1.09 µM (active)
same,AC50,[1],1.63 µM (active)
O=C(OC1CCCCC1)c1ccccc1C(=O)OC1CCCCC1,AC50,[2],3.21 µM (active) and 6.79 µM (active)
Cl/C=C\C[N+]12CN3CN(CN(C3)C1)C2,outcome,[3],inactive
